Among the data in PubChem BioAssay AID1851 (National Center for Advancing Translational Sciences (NCATS), 2009) are AC50 and activity, negative = inhibition values, retold here.

Molecules are shown by their SMILES. Several values for one entry are separate records, joined by “and”; a condition that tells them apart may be missing. Equal values may be shown once. About 5,800 (36%) of roughly 16,000 compounds were called active. Not shown: some 23% with an inconclusive outcome. Calls come from the whole dose curve; as a rule, active = well fitted curve in the direction sought with a large enough effect; inconclusive = small, poorly fitted or top-dose-only effect, or effect the other way; inactive = no such curve, though single readings can be large or run the other way. The list shows a part of the results. Some structures have more than one record in an assay (separate samples or runs), and their calls can disagree.
% is set by controls: 0 for no effect and ±100 for the full control effect.

Cytochrome P450 2C19 (Homo sapiens), sequence (P33261 whole entry, looked up): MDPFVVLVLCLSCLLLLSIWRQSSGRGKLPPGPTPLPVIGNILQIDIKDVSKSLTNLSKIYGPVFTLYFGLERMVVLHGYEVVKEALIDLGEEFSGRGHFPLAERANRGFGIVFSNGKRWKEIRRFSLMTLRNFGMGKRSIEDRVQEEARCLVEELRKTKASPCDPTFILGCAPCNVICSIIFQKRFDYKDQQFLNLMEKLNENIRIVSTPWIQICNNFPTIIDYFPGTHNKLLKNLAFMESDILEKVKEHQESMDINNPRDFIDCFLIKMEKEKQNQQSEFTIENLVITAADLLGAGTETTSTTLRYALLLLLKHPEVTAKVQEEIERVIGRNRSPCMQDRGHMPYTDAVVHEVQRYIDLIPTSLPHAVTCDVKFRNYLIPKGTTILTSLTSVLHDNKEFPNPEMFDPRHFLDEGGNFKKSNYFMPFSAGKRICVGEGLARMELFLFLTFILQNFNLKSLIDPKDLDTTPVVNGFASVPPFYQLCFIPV

The assay addresses Cytochrome P450 2C19 (Homo sapiens) (UniProt P33261). The experiment in a line: Cytochrome panel assay with activity outcomes. The note with it: recombinant CYP, pro-luciferin dealkylation, luminescence, p450-cyp2c19; series mostly up to 57.1 µM.
Usually AC50 stands for the concentration at which the activity in the assay is half-maximal. As to `CCC(Sc1nc(=O)cc(N)n1CCc1ccccc1)C(=O)Nc1ccccc1C#N` (configuration not stated), the AC50 was 11.2 µM (active). On the same count and under the same terms, under `O=S(=O)(O)c1cc(O)c2c(N=Cc3ccccc3O)cc(S(=O)(=O)O)cc2c1` stands 1.58 µM (active). Regarding `O=C1c2ccccc2C(=O)C1c1ccccc1`, the activity, negative = inhibition is -10.9% [at 25.6 µM] (inactive). On to `CCc1ccccc1NC(=S)NCc1ccc2c(c1)OCO2`, for which the half-maximal activity concentration (AC50) was 1.26 µM (active). Consider `Cc1cccc(C(=O)N2CCN(c3ccc([N+](=O)[O-])c(NCc4ccco4)c3)CC2)c1`, for which the AC50 is 7.94 µM (active). As to `CC#CCOC(=O)c1c(C)nc2sc3c(c2c1N)CC[C@@H](O)C3`, the AC50 is 25.1 µM (active). The same measure, in the same setting: under `c1ccc([C@@H]2CN3CCSC3=N2)cc1` stands “inactive”; under `COc1ccc(C2C(C(=O)N3CCN(C)CC3)c3ccccc3C(=O)N2C2CCCCC2)cc1` (configuration not stated), “inactive”; under `CCCCOC(=O)c1ccc(O)cc1`, 6.31 µM (active). As to `O=S(=O)(Nc1nc(-c2sccc2Cl)cs1)c1cc(Cl)ccc1Cl`, the AC50 is 0.2 µM (active). The same measure, in the same setting: with `Cc1ccccc1-n1nc2c(c1NC(=O)c1ccc(S(=O)(=O)N(C)C)cc1)CSC2` the entry was “inactive”. Consider `O=c1c2c(-c3ccc(Cl)cc3)csc2nc2n1CCC2`, for which the AC50 is 8.91 µM (active).

Consider `Cc1cc(C)n(-c2cc(N3CCN(C(=O)c4ccc(C(C)(C)C)cc4)CC3)ccc2[N+](=O)[O-])n1`, for which the AC50 is 2.82 µM (active). In the case of `COC(=O)C(Cc1ccc(OC(=O)c2ccc(Cl)cc2)cc1)N1Cc2ccccc2C1=O` (configuration not stated), the AC50 was 2.82 µM (active). On the same count and under the same terms, with `CCCCN(CC)C(=O)Cc1ccccc1OC` the figure was 4.47 µM (active). On the same count and under the same terms, with `O=C(c1cnccn1)N1CCC[C@@]2(CCN(c3ccncc3)C2)C1` the entry was “inactive”; with `CCCN[C@@H](C)C(=O)Nc1ccccc1C`, “inactive”; with `O=C(O)[C@@H]1C[C@@H](C(=O)O)N1`, 25.1 µM (active). Still for that read-out and setting: under `COCCNc1nc(-c2ccc(C(=O)N(C)C)cc2)nc2ccccc12` stands “inactive”; under `O=C(Nc1cccc(C(=O)Nc2ccc(S(=O)(=O)O)c3cc(S(=O)(=O)O)cc(S(=O)(=O)O)c23)c1)Nc1cccc(C(=O)Nc2ccc(S(=O)(=O)O)c3cc(S(=O)(=O)O)cc(S(=O)(=O)O)c23)c1`, “inactive”; under `CC(C)Cc1nc(N2CCN(C(=O)c3ccccc3)CC2)c(C#N)c2c1CCC2`, 2.51 µM (active).

Take `CCC1CCCCN1CCn1c(=S)[nH]c2cc(OC)c(OC)cc2c1=O` (configuration not stated): the AC50 result was “inactive”. The same measure, in the same setting: under `CC(C)(C)c1cc(C(=O)O)c(CN2CCCCC2)o1` stands “inactive”. For the compound `O=C1N(c2ccccc2)c2ccccc2C1(Cc1ccncc1)Cc1ccncc1`, the AC50 was 0.2 µM (active). As to `N=c1n(-c2ccccc2)c(O)cc(=O)n1-c1ccccc1`, the AC50 result is “inactive”. The same measure, in the same setting: under `CCCCCc1nc2c(C#N)c(-c3ccc(Cl)cc3)ccn2n1` stands 7.94 µM (active); under `CCN1CCCC1Cn1cnc2c([nH]c3ccc(C)cc32)c1=O` (configuration not stated), “inactive”. Same read-out and setting: with `Cc1noc(NS(=O)(=O)c2ccc(N/C=C/C(=O)c3ccc4c(c3)OCO4)cc2)c1C` the entry was “inactive”; with `CCOc1ccc(NC(=O)N2CCC(c3ccc(C)cc3)C2)cc1` (configuration not stated), “inactive”. Consider `COc1ccc(CCN2C(=O)C(Oc3ccccc3C)C2c2ccc3c(c2)OCO3)cc1OC` (configuration not stated), for which the AC50 was 0.501 µM (active). The same measure, in the same setting: with `CC1=CC(C)(C)Nc2ccc(CSc3ccccc3)cc21` the figure was 0.316 µM (active). For `COC(=O)c1sccc1NC(=O)CSc1ccccc1NS(=O)(=O)c1ccc(Cl)cc1`, the concentration at half-maximal activity (AC50) is 0.794 µM (active). On the same count and under the same terms, with `O=C(NCc1cccnc1)C1COc2ccccc2O1` (configuration not stated) the figure was 8.91 µM (active); with `Cc1cnc(CNc2ncncc2-c2ccc(C(=O)N(C)C)cc2)cn1`, “inactive”.

With `COc1cccc(NC(=O)Cc2c(C(=O)O)[nH]c3ccccc23)c1`, the AC50 result was “inactive”. As to `Cc1cccc(C)c1NC(=O)C[N+](C)(C)C`, the half-maximal activity concentration (AC50) entry was “inactive and 15.8 µM (active)”. On the same count and under the same terms, under `C[C@H]1NC(=O)NC1=O` stands “inactive”; under `Cn1cccc1C(=O)N1CCC2(CC1)CCN(c1ccccc1)CC2`, “inactive”.

Consider `Cn1c(=O)c2[nH]c(CCS)nc2n(C)c1=O`, for which the activity, negative = inhibition is -13.4% [at 11.4 µM] (inactive).

With `C[C@H](c1ccccc1)N1C(=O)[C@H]2[C@@H]3[C@H](O)[C@H](O)CC(=O)[C@H]3CC[C@H]2C1=O`, the activity, negative = inhibition is -0.855% [at 11.4 µM] (inactive). `O[C@]1(c2ccccc2)c2ccccc2NC2=NCCN21`: the activity, negative = inhibition is 36.2% [at 11.4 µM] (inactive).

For the compound `NS(=O)(=O)c1cc2c(cc1C(F)(F)F)N[C@H](Cc1ccccc1)NS2(=O)=O`, the AC50 result is “inactive”. Turning to `CC(C)(C)N1C(=O)[C@H]2[C@H]3[C@H](O)[C@H](O)C/C(=N/NC(=O)OCc4ccccc4)[C@H]3CC[C@@H]2C1=O`, the activity, negative = inhibition was 41% [at 11.4 µM] (inactive). Still for that read-out and setting: with `CC(=O)OC[C@H]1O[C@@H](O/N=C(\C)CCN2CCCc3nc(C)c(C)cc32)[C@H](OC(C)=O)[C@@H](OC(C)=O)[C@H]1OC(C)=O` the figure was -24.1% [at 11.4 µM] (inactive). `CSc1ccc(Cl)c(C(=O)NCCOc2cc(C)ccc2C(C)C)c1`: the AC50 was 5.01 µM (active).

In the case of `CCCC[C@@H]1C[C@H]1C(NC(=O)c1cccs1)c1ccccc1C(F)(F)F` (some centres not stated), the AC50 was 0.631 µM (active). In the case of `COc1cc(N)c(Cl)cc1C(=O)OCCCN1CCCCC1`, the AC50 result is “inactive”. Same read-out and setting: under `O=C(c1ccco1)N1CCC2(CCN(Cc3ccccc3)CC2)CC1` stands “inactive”; under `C[C@@]12CCC(=O)C=C1CC[C@H]1[C@H]3CC[C@](O)(C(=O)CO)[C@]3(C)CC(=O)[C@@H]12`, “inactive”.

`N#C/C(=C\Nc1ccccn1)C(=O)c1ccco1`: the activity, negative = inhibition is -6.24% [at 11.4 µM] (inactive).

For `Cc1noc(C)c1-c1nc(NCc2cccs2)c2ccccc2n1`, the AC50 result is “inactive”.

On to `COc1ccc([C@@H]2CC(=O)c3c(O)cc(O)cc3O2)cc1O`, for which the AC50 was 5.01 µM (active). The same measure, in the same setting: under `O=C1CC(SC(=Nc2ccccc2)Nc2ccccc2)C(=O)N1c1cccc(Cl)c1` (configuration not stated) stands 2.24 µM (active).

On to `CCOC(=O)C(C)(C)[C@H](O)C(C)C`, for which the activity, negative = inhibition was 3.67% [at 11.4 µM] (inactive). Turning to `CCNc1nc(Sc2ccc(C)cc2)cc(C(F)(F)F)n1`, the AC50 is 11.2 µM (active). Turning to `Cc1onc(-c2ccccc2Cl)c1C(=O)Nc1nnc(Cc2ccc(Cl)cc2)s1`, the AC50 is 15.8 µM (active).

For the compound `CCOC(=O)CSc1cc(CS(=O)c2ccc(Cl)cc2)nc(-c2ccccc2)n1` (configuration not stated), the AC50 was 0.126 µM (active). Same read-out and setting: under `CCCC(=O)Nc1ccc2nc(SCC(=O)Nc3ccc(N4CCOCC4)c(Cl)c3)sc2c1` stands 3.98 µM (active); under `CCC(C)N1C(=O)S/C(=C/c2ccc(Sc3nc4ccccc4[nH]3)o2)C1=O` (configuration not stated), 1.12 µM (active). Still for that read-out and setting: under `Cc1nn(CC(=O)NCCN2CCOCC2)c(C)c1[N+](=O)[O-]` stands “inactive”; under `Cc1ccc(/C=C/c2nnc(-c3ccc(C)cc3)o2)cc1`, “inactive”; under `Cc1ccc(-n2nnnc2-c2cnc3ccc(Cl)cc3c2-c2ccccc2)cc1`, 7.94 µM (active). On the same count and under the same terms, under `N[C@@H](C(=O)O)c1cc(O)ccc1Cl` stands “inactive”. As for `O=C(O)c1cccc(C(=O)O)c1S(=O)Cc1ccccc1` (configuration not stated), the activity, negative = inhibition is 41.5% [at 11.4 µM] (inactive). As for `O=C(Nc1cccc(-c2nc3ncccc3o2)c1)c1sc2cc(Cl)ccc2c1Cl`, the AC50 entry is “inactive”. Regarding `c1ccc2c3c([nH]c2c1)[C@@H]1[C@H]2CC[C@H]([C@H]4CCCN[C@H]42)N1CC3`, the AC50 entry is “inactive”. `Cn1c(SCC(=O)Nc2ccccc2)nc(O)cc1=O`: the AC50 is 22.4 µM (active).

For `COc1ccc(-c2cc(C(=O)Nc3nc4c(C)cccc4s3)c3ccccc3n2)cc1OC`, the AC50 was 2.51 µM (active). Turning to `CC(C)CN1CCC2(CC1)CCN(C(=O)c1ccncc1)CC2`, the AC50 entry is “inactive”. Still for that read-out and setting: under `Cc1ccc(S(=O)(=O)CCCS(=O)(=O)c2ccc(C)cc2)cc1` stands 10 µM (active); under `C[N+](C)(C)CC(=O)O`, “inactive”. For the compound `COCCCN=CC1=C(O)CC(C)(C)CC1=O`, the AC50 entry was “inactive”.

As for `CN(C)S(=O)(=O)Nc1ccccn1`, the activity, negative = inhibition was -1.75% [at 11.4 µM] (inactive). As to `CCN(CC)C(=O)C(=O)N/N=C/c1cccc(Br)c1`, the AC50 is 22.4 µM (active). On the same count and under the same terms, under `Nc1ccccc1C#Cc1ccccc1` stands 10 µM (active) and 5.01 µM (active); under `Cc1nc(Oc2ccc(Cl)cc2)c2oc3ccccc3c2n1`, 2 µM (active); under `CSc1nnc2c(n1)OC(C)N(C(=O)c1ccccc1)c1ccccc1-2` (configuration not stated), “inactive”. Same read-out and setting: under `COc1cc(/C=C2/C(=N)N3C=CSC3=NC2=O)ccc1OCCCOc1ccccc1C` stands 7.94 µM (active).

As to `NC(N)=[N+]1CCc2ccccc2C1`, the AC50 entry is “inactive”. As for `CC[C@@H]1OC(=O)[C@H](C)[C@H](O[C@@H]2C[C@](C)(OC)[C@H](O)[C@H](C)O2)[C@H](C)[C@H](O[C@@H]2O[C@@H](C)C[C@@H](N(C)C)[C@@H]2O)[C@](C)(O)C[C@H](C)C(=NOCOCCOC)[C@H](C)[C@H](O)[C@]1(C)O`, the activity, negative = inhibition is -2.54% [at 25.6 µM] (inactive). On the same count and under the same terms, with `CC(=O)O[C@]1(C)N=NC2(CCCCC2)O1` the figure was 5.37% [at 11.4 µM] (inactive).

With `COC(=O)Nc1nc2ccc(C(=O)c3ccccc3)cc2[nH]1`, the activity, negative = inhibition was -36.1% [at 25.6 µM] (inactive). Regarding `O=C(O)C[C@H](Cc1ccc2c(c1)OCO2)C(=O)O`, the activity, negative = inhibition was -29% [at 11.4 µM] (inactive). Turning to `CC(=O)NCCNc1ncncc1-c1ccccc1C`, the AC50 entry is “inactive”. On to `COc1cccc(Nc2ncc3nc(-c4ccc(Cl)cc4)c(=O)n(CCC#N)c3n2)c1`, for which the AC50 entry was “inactive”.

For `O=C(CCCn1c(=S)[nH]c2ccc(Br)cc2c1=O)NCC1CCCO1` (configuration not stated), the AC50 is 3.55 µM (active). Same read-out and setting: with `Cc1c(NC(=S)/C=C2\N(C)c3ccccc3C2(C)C)c(=O)n(-c2ccccc2)n1C` the figure was 14.1 µM (active); with `COc1ccc(/C=N/NC(=O)C2CCN(c3ncc(C(F)(F)F)cc3Cl)CC2)cc1`, “inactive”; with `CCCOc1ccccc1-c1nc2n[nH]nc2c(=O)[nH]1`, “inactive”. Regarding `CC1CCC(NC(=O)CC(C)(C)Cc2nc3ccccc3c(=O)[nH]2)CC1` (configuration not stated), the AC50 was 6.31 µM (active). Same read-out and setting: with `COc1cccc(-c2[nH]nc3c2C(c2ccsc2)C(C#N)=C(N)O3)c1` (configuration not stated) the figure was 0.447 µM (active); with `FC(F)(F)c1ccccc1-c1nc(Nc2ccncc2)c2ccccc2n1`, 2 µM (active).
